Test results reported in PubChem BioAssay AID488857 (Sanford-Burnham Center for Chemical Genomics, 2010).
Out of some 1,400 compounds screened, about 560 (40%) were called active. So high a share suggests a set chosen from earlier hits. This is one part of the list. A number with no mark means an inactive call.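 Rule for the calls: active = mean inhibition over duplicate tests at 10 µM above 50%; inactive = the rest.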

test: ASC/caspase-1 reporter retest in S. cerevisiae at one dose, specificity check for NALP1 project (AID 488857); conditions: S. cerevisiae ASC/Caspase-1, beta-galactosidase luminescence, 24 h; at 10 µM; hits give high values

SMILES | inhibition
CCCCCCCCCCOC(=O)Cn1c(COc2ccc(Cl)cc2)[n+](C)c2ccccc21 | 29.6%
Cc1cc(Cl)c(OCCCN2CCCCC2)c(Br)c1 | 24.1%
CCN(CC1COc2ccccc2O1)S(=O)(=O)c1ccc(C)cc1 (stereo unspecified) | 43.9%
O=C(CN1CCN(c2cccc(Cl)c2)CC1)Nc1ccc(S(=O)(=O)N2CCOCC2)cc1 | 33.4%
CCSc1nnc(-c2cnn(-c3ccccc3)c2-n2cccc2)n1C | 34.5%
Cc1cc(C)cc(N2C(=O)CC(Sc3ncn[nH]3)C2=O)c1 (stereo unspecified) | 63.5% (active)
N#Cc1cccc(N=Cc2c(O)ccc3ccccc23)c1 | 30.4%
CCOc1cccc(N2C(=O)CC(N3CCN(c4ccc(S(=O)(=O)CC)cc4)CC3)C2=O)c1 (stereo unspecified) | 34.4%
CNC(=O)c1nnsc1S(=O)c1ccc(Cl)cc1 (stereo unspecified) | 78.5% (active)
O=C(NC(Nc1nc2ccc([N+](=O)[O-])cc2s1)(C(F)(F)F)C(F)(F)F)c1ccccc1Cl | 100% (active)
O=C1O/C(=C/c2ccccc2)c2ccccc21 | 78.5% (active)
Cn1cnc([N+](=O)[O-])c1S(=O)(=O)c1ccc(Cl)cc1 | 13.2%
CCC(=O)N(Cc1cc2c(C)ccc(C)c2[nH]c1=O)C1CCCCC1 | 36.8%
CCOC(=O)/C(=N\Nc1ccc(Cl)cc1)c1csc(Nc2ccccc2)n1 | 31.7%
O=C(N/N=C/c1ccncc1)c1cc2ccccc2o1 | 41.4%
CSc1sc(C(=O)N2CCc3ccccc32)cc1S(=O)(=O)C(C)C | 30%
Cc1ccc(C(C)C)cc1OCCN1CCCC1 | 54.6% (active)
Cc1ccc2sc(N(CCCN(C)C)C(=O)CCS(=O)(=O)c3ccccc3)nc2c1C | 92.2% (active)
CCOCC(O)CNC(=O)c1ccc(OC2CCN(C(=O)c3cccnc3)CC2)cc1 (stereo unspecified) | 29.2%
Cc1ccc(C(C[N+](=O)[O-])c2c(N)n(C)c(=O)n(C)c2=O)cc1 (stereo unspecified) | 98.2% (active)
Cc1ccc(C(C[N+](=O)[O-])c2c(C)[nH]n(-c3ccccc3)c2=O)cc1 (stereo unspecified) | 82.5% (active)
COc1ccc(NC(=S)SC)cc1OC | 60.2% (active)

SMILES | inhibition
CCCNC(=O)c1cc2c3ccccc3n(C)c2s1 | 74.2% (active)
C=CCSc1nsc(NC(=O)Nc2ccc(F)cc2)n1 | 98.9% (active)
COc1ccc(OCCCC(=O)Oc2ccc(OC)cc2)cc1 | 50.5% (active)
CN(C)c1nc(N)nc(CSc2nnnn2-c2ccc(C(=O)O)cc2)n1 | 18.2%
COc1cc(/C=N/n2cnnc2)ccc1OCc1ccc(C)cc1 | 48.5%
CCc1cc(OCCCCNCc2ccccc2)ccc1Cl | 44.5%
Cc1cccc(/C(N)=N/OC(=O)c2ccc(Cl)cc2Cl)c1 | 32.9%
O=C(c1ccc(S(=O)(=O)c2ccccc2)cc1)N1CCCCCC1 | 31.9%
COc1ccc(C(=O)NC(=S)Nc2ccccc2N2CCCCC2)cc1[N+](=O)[O-] | 68% (active)
Cc1ccc(CC(=O)Nc2ccccc2-c2ccccc2)cc1C | 34.3%
Cn1nc(-c2ccccc2)c(-c2nc(-c3ccc(Cl)cc3)no2)c1Cl | 33.6%
O=C(CCSCc1cccc(Cl)c1)NCCc1ccccc1 | 64.2% (active)
Cc1cc(C)c(S(=O)(=O)Nc2ccc(OCC(=O)O)cc2)c(C)c1 | 29.1%
O=C(c1ccc(Br)s1)N1CCN(C/C=C/c2ccccc2)CC1 | 55.4% (active)
O=[N+]([O-])c1cc(C(F)(F)F)ccc1NCCc1c[nH]c2ccc(O)cc12 | 70.5% (active)
C1=CC2CC1CC2CN1CCN(Cc2ccccc2)CC1 (stereo unspecified) | 48.8%
CC1CCCN(CCC(=O)c2ccc(Br)cc2)C1 (stereo unspecified) | 45.8%
C=CCc1cc(Cl)ccc1OCCOCCNCCOC | 50.9% (active)
CCc1cccc2c(C(=O)COC(=O)c3ccccc3)c[nH]c12 | 43.6%
CCCCCCCCCCCCCCCC[n+]1ccc(/C=N/O)cc1 | 85.1% (active)
COc1ccc(CCNC(=O)C2CCN(S(=O)(=O)c3ccc(Cl)cc3)CC2)cc1OC | 23.4%
COc1ccc(CCNCc2ccc(OCc3ccccc3)cc2)cc1 | 80.8% (active)

SMILES | inhibition
Cc1cc(SC#N)cc(C)c1NC(=O)CCl | 25.8%
CCOC(=O)CSc1nnc(-c2ccccc2)c(=O)[nH]1 | 45%
COC(=O)c1ccc(Oc2ccc(S(=O)(=O)N3CCCCC3)cc2N)cc1 | 97.8% (active)
Cc1ccc(/C(N)=N/OC(=O)c2ccc3c(c2)OCO3)cc1 | 86.8% (active)
Oc1c(Cl)cc(Cl)c(Cl)c1Cc1c(O)c(Cl)cc(Cl)c1Cl | 98.4% (active)
CC[n+]1c(/C=C2\Sc3ccccc3N2C)ccc2cccc(C)c21 | 98.1% (active)
Cn1cc(C(=O)NCc2ccc(F)cc2)c(=O)c2cc(S(=O)(=O)N3CCCCC3)ccc21 | 34.4%
CCOC(=O)COc1ccc2ccccc2c1/C=C/[N+](=O)[O-] | 99.9% (active)
CCCCCOc1ccc(Cn2ccnc2)cc1[N+](=O)[O-] | 64% (active)
O=C1CC(Sc2nnnn2-c2ccccc2)C(=O)N1c1cccc(Cl)c1 (stereo unspecified) | 47.4%
NS(=O)(=O)c1ccc(NC(=O)COC(=O)c2cn(-c3ccccc3)nc2-c2ccc(F)cc2)cc1 | 33.1%
COc1ccc(CNC(=O)CCNS(=O)(=O)c2ccc(C)cc2)cc1 | 43.1%
Cc1cc(C)c(S(=O)(=O)Nc2cc(SCC(=O)O)c(O)c3ccccc23)cc1C | 17.9%
Cc1cc(C(=O)COC(=O)c2ccc[nH]c2=O)c(C)n1-c1ccccc1 | 57.5% (active)
CC1=C(C(=O)Nc2ccc(Cl)cc2)C(c2ccco2)NC(=O)N1 (stereo unspecified) | 15.8%
CSc1ccccc1NC(=O)Nc1ccccc1Cl | 49.8%
CC(=O)c1ccc(NC(=O)Nc2ccc(Cl)cc2)cc1 | 44.4%
CC(/C=N/NC(=O)CSc1ccccn1)=C\c1ccc(C(C)C)cc1 | 39%
Clc1ccc(OCCCN2CCCC2)cc1Cl | 40%
CCCc1cc(C(=O)Nc2c(C)n(C)n(-c3ccccc3)c2=O)no1 | 16.9%
COc1cc2nc(Cl)nc(N3CCN(C)CC3)c2cc1OC | 30%
CN(C)CCN(C(=O)/C=C/c1cccs1)c1nc2ccc(F)cc2s1 | 72% (active)
